In ChEMBL document CHEMBL1157539, “Thousands of chemical starting points for antimalarial lead identification” (Nature, 2010) one finds Inhibition data, which are given here for 28 compounds.

Common to all, as to format: functional
Assay [1] concerns Plasmodium falciparum. The experiment in a line: GSK_TCMDC: Inhibition of Plasmodium falciparum 3D7 in whole red blood cells, using parasite LDH activity as an index of growth. Test compounds present at 2uM.
Assay [2] deals with Plasmodium falciparum. The experiment in a line: GSK_TCMDC: Inhibition of Plasmodium falciparum Dd2 in whole red blood cells, using parasite LDH activity as an index of growth. Test compounds present at 2uM.
The subject of assay [3] is HepG2. The assay can be described thus: GSK_TCMDC: Percent inhibition of human HepG2 cell line. Test compounds present at 10uM.

Broadly, the Inhibition is the share of the control response that was lost under treatment. A lower Inhibition goes with a weak effect.

Consider `O=C(Nc1ccc(Cl)c(Cl)c1)Nc1ccccc1N1CCNCC1.O=C(O)C(F)(F)F`, for which the Inhibition in assay [1] is listed as 100%; in assay [2], 22%; in assay [3], 17%.

`FC(F)(F)c1ccc2[nH]c(-c3ccc(-c4cccc(CNCc5cnn(-c6ccccc6)n5)c4)s3)nc2c1.O=C(O)C(F)(F)F`: the Inhibition is 100% in assay [1], 91% in assay [2] and 38% in assay [3].

Take `O=C(O)C(F)(F)F.O=C1CCCN1CCCNCc1ccc(-c2ccc(-c3nc4cc(C(F)(F)F)ccc4[nH]3)s2)cc1`: the Inhibition amounted to 100% in assay [1], 96% in assay [2] and 9% in assay [3].

Regarding `COc1ccc(C(=O)NC(c2ccc(Cl)cc2Cl)c2cc(Cl)c3cccnc3c2O)cc1` (centres undefined), the values for the Inhibition in assay [1], in assay [2] and in assay [3] were 84%, 48% and 46%, respectively.

With `CCOc1ccc2ccccc2c1CNCCCCCCNCc1c(OCC)ccc2ccccc12.CS(=O)(=O)O`, the Inhibition is given as 100% in assay [1], 89% in assay [2] and 100% in assay [3].

Regarding `COc1ccc2nc(N(CCCn3ccnc3)C(=O)C=Cc3cccs3)sc2c1.Cl`, the results for the Inhibition in assay [1], in assay [2] and in assay [3] were 92%, 26% and 8%, respectively.

As to `CC(C)Cn1cc(C2CCN(CCN3CCC(CNC(=O)c4ccc(-c5ccc(C#N)cc5)cc4)CC3)CC2)c2ccccc21`, the Inhibition in assay [1] was 100%; in assay [2], 98%; in assay [3], 28%.

As to `Nc1c(Cl)cc(C(O)CNCCCCCOCCCc2ccc3ncccc3c2)cc1Cl.O=C(O)/C=C/C(=O)O` (centres undefined), the Inhibition in assay [1] worked out at 96%; in assay [2], 77%; in assay [3], 24%.

As to `Cc1c(O)cccc1Nc1ccnc2ccc(C(F)(F)F)cc12.Cl`, the Inhibition in assay [1] was 96%; in assay [2], 51%; in assay [3] it was 0%.

Take `CC(=O)N(C)C1CCN(Cc2ccc(-c3cccc(-c4nc5cc(F)ccc5[nH]4)c3)cc2)C1.O=C(O)C(F)(F)F` (centres undefined): the Inhibition in assay [1] is reported as 100%; in assay [2] it was 79%; in assay [3], 28%.

Consider `O=C1C2C3SC(c4c3ccc3ccccc43)C2C(=O)N1c1ccccc1` (centres undefined), for which the Inhibition in assay [1] worked out at 96%; in assay [2], 7%; in assay [3] it was 0%.

For `Cc1n[nH]c2cc(Nc3ccnc(Nc4ccc(CN5CCOCC5)cc4)n3)ccc12`, the Inhibition is on record as 97% in assay [1], 5% in assay [2] and 22% in assay [3].

On to `N=C(N)NN=CC(=O)Nc1cccc(C(F)(F)F)c1.O=S(=O)(O)O`, for which the results for the Inhibition in assay [1], in assay [2] and in assay [3] were 99%, 25% and 21%, respectively.

For `Cc1[nH]c(C)c(-c2ccc(-c3cccc(Cl)c3)nc2)c(=O)c1Cl`, the Inhibition was found to be 97% in assay [1], 97% in assay [2] and 15% in assay [3].

With `O=c1cc(NCCCNCc2cccc(Oc3ccccc3)c2)[nH]c2ccccc12`, the Inhibition was 93% in assay [1], 67% in assay [2] and 0% in assay [3].

Turning to `NC1=NC2(CCCCC2)N(OCCCCCCN2C(=O)c3ccccc3C2=O)C(N)=N1`, the Inhibition was determined as 98% in assay [1], 16% in assay [2] and 20% in assay [3].

Consider `CCOc1cc(C(=O)NCc2cccc(C(F)(F)F)c2)ccc1-c1nc2cc(Cl)ccc2[nH]1`, for which the results for the Inhibition in assay [1], in assay [2] and in assay [3] were 88%, 31% and 7%, respectively.

Turning to `CS(=O)(=O)O.FC(F)(F)COc1c(CNCCCCCCNCc2ccc3ccccc3c2OCC(F)(F)F)ccc2ccccc12`, the results for the Inhibition in assay [1], in assay [2] and in assay [3] were 100%, 79% and 100%, respectively.

On to `COc1ccccc1CCNc1nc(C)cc(N[C@@H](Cc2ccccc2)C(=O)Nc2ccccc2)n1.O=C(O)C(F)(F)F`, for which the Inhibition in assay [1] is 100%; in assay [2], 86%; in assay [3], 30%.

As for `O=C(Nc1cccc(Cl)c1)c1cnc(N2CCN(c3ccncc3)CC2)c(Cl)c1.O=C(O)C(F)(F)F`, the Inhibition is listed as 100% in assay [1], 97% in assay [2] and 54% in assay [3].

As to `CCOCc1cnc(C)nc1NCC(=O)c1c(C)[nH]c2cc(C)ccc12.I`, the Inhibition in assay [1] is 89%; in assay [2] it was 76%; in assay [3], 8%.

As to `FC(F)(F)c1cccc(Nc2nc3ccccc3nc2Nc2cccc(C(F)(F)F)c2)c1`, the Inhibition in assay [1] was 100%; in assay [2], 100%; in assay [3], 45%.

In the case of `Cl.Clc1ccc(C2CCN(CCCOc3ccc4c(c3)CCNCC4)CC2)cc1`, the Inhibition in assay [1] was found to be 98%; in assay [2], 28%; in assay [3], 93%.

Turning to `Cc1c(Cl)cccc1S(=O)(=O)N1CCCCC(c2ccc(C(F)(F)F)cc2)=N1`, the Inhibition in assay [1] is recorded as 86%; in assay [2] it was 91%; in assay [3] it was 15%.

As for `Br.CCOC(=O)c1cc(Cl)cc(Cl)c1OCCCON1C(=N)N=C(N)NC1(C)C`, the results for the Inhibition in assay [1], in assay [2] and in assay [3] were 93%, 97% and 70%, respectively.

Regarding `O=C(NCc1ccc(F)cc1)Nc1ccc(-c2ccc(-c3nc4ccccc4[nH]3)cc2)cc1`, the Inhibition is 100% in assay [1], 98% in assay [2] and 43% in assay [3].

In the case of `Cc1nc2ccccc2c(=O)n1/N=C/c1ccccc1[N+](=O)[O-]`, the results for the Inhibition in assay [1], in assay [2] and in assay [3] were 94%, 26% and 0%, respectively.

As to `Cc1cc(CN2CC[C@H](NC(=O)c3ccc(Cl)c(Cl)c3)C2)ccc1OCCN1CCNCC1.O=C(O)C(F)(F)F`, the Inhibition in assay [1] was 94%; in assay [2], 1%; in assay [3], 15%.
